SENP6 inh = blocks the human protease SENP6. 1.8% of 330,000 active. inhibition, % at 10 µM. Recombinant SENP6 catalytic domain, aminoluciferin luminescence. Q9GZR1;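 active means inhibition above about 50% at the single tested dose, limit read from the data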;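 further: plate controls were DMSO wells with enzyme for no effect and DMSO wells lacking enzyme for full effect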
LGR2 inh = Drosophila LGR2 receptor signaling inhibition; HEK293 LGR2, CRE-luciferase, bursicon-stimulated, 4 h; 0.35% of 380,000 active; inhibition, % at 9.99 µM; AID 720647;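 active means drop in luminescence signal, shown as inhibition above about 50% in the replicate tests, limit read from the data, passing the limit was not always enough; inconclusive means probably only some replicates passing the limit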;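 further: agonist challenge used bursicon conditioned medium at about half maximal strength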
SENP8 block-1 = blocks human SENP8 cleavage of Nedd8 substrate; recombinant SENP8, Nedd8 substrate fluorescence; Q96LD8; 0.64% of 360,000 active; inhibition, % at 20 µM; in the data active means inhibition mostly above about 40%, no sharp cut-off; inactive means mostly below about 27%
Target sequence (Q96LD8 whole entry, looked up): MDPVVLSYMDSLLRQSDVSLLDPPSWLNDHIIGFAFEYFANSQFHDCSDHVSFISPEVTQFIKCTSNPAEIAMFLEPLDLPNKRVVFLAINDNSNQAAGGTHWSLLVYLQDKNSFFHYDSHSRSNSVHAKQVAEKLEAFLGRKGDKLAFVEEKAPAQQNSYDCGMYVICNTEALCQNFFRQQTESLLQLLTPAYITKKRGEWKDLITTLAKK
HSP90 refold inh = inhibitors of HSP90 luciferase refolding in rabbit reticulocyte lysate; luciferase refolding luminescence, 3 h; AID 1789; 0.91% of 290,000 active; inhibition, % at 5.6 µM;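 active means inhibition above the screen-wide mean plus 3 SD, computed separately per campaign, cut at about 16% in these data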;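 further: 0% = DMSO wells and 100% = 60 µM geldanamycin wells; inhibitors lower the luminescence because luciferase stays unfolded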
SENP8 block-2 = inhibitors of human SENP8 protease; AID 2540; 1.2% of 330,000 active; purified SENP8, Z-RLRGG-aminoluciferin cleavage, luminescence; inhibition, % at 10 µM; in the data active means inhibition above about 50%
SENP7 block = inhibitors of human SENP7 protease. Q9BQF6. recombinant SENP7, Z-RLRGG-aminoluciferin luminescence, 40 min. inhibition, % at 5 µM. 1.5% of 330,000 active. AID 434973;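 active means inhibition above about 50% at the single test dose, limit read from the data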;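 further: plate controls were DMSO with enzyme for no effect and no enzyme buffer wells for full effect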
Target sequence (Q9BQF6 706-1050 limits assumed): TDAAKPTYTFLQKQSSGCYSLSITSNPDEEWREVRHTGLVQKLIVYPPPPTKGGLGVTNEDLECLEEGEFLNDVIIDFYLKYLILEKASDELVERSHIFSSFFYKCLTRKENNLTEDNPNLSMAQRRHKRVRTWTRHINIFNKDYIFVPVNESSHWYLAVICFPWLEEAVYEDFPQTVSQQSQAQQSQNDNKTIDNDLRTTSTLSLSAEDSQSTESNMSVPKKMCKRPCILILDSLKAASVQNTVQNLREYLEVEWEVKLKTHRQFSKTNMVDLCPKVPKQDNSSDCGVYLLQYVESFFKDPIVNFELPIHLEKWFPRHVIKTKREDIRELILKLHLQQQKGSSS
HSP90 confirm = confirmation of HSP90 inhibitors; inhibition, % at 5.9 µM; 64% of 2,300 active; AID 1846; shares compounds with HSP90 refold inh; rabbit reticulocyte lysate, luciferase refolding luminescence, 3 h; in the data active means inhibition above about 18%;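 further: 0% = vehicle wells and 100% = reference inhibitor wells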
FLuc counter = firefly luciferase inhibition, HSP90 counter-screen; shares compounds with HSP90 refold inh; purified native firefly luciferase, luminescence; inhibition, % at 5.9 µM; 48% of 2,300 active; AID 1847;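 active means inhibition above the mean inhibition of all tested sample wells plus 3 SD, cut at about 10% in these data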;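 further: 0% = DMSO with luciferase and 100% = wells lacking luciferase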
SENP8 confirm = confirmation of human SENP8 protease inhibitors | AID 488912 | shares compounds with SENP7 block | inhibition, % at 12.5 µM | Recombinant SENP8, Z-RLRGG-aminoluciferin luminescence, 60 min | 40% of 6,200 active;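 active means mean inhibition across replicates above about 50%, limit read from the data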
SENP6 conf = human SENP6 inhibition, confirmed. shares compounds with SENP7 block. recombinant SENP6, Z-RLRGG-aminoluciferin luminescence. inhibition, % at 12.5 µM. 58% of 6,200 active. AID 488915
SENP7 confirm = confirmation of human SENP7 protease inhibitors; shares compounds with SENP7 block; recombinant SENP7, Z-RLRGG-aminoluciferin luminescence, 40 min; inhibition, % at 12.5 µM; 69% of 6,200 active; AID 488917
Casp3 SENP sel = selectivity test for SENP inhibitors: human caspase-3 inhibition. shares compounds with SENP7 block. AID 488918. inhibition, % at 12.5 µM. 60% of 6,200 active. purified caspase-3, Z-DEVD-aminoluciferin luminescence, 60 min;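 active means mean inhibition above about 50%, limit read from the data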;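 further: plate controls were enzyme with DMSO for no effect and wells without caspase-3 for full effect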
SENP luc ctr = counter-screen for SENP inhibitors: luminescence interference | 39% of 6,200 active | Pre-incubated SENP8/Z-RLRGG-aminoluciferin, luciferase luminescence interference | shares compounds with SENP7 block | AID 488919 | inhibition, % at 12.5 µM;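 active means mean inhibition above about 50% when retested at one dose, limit read from the data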;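 further: plate controls were DMSO wells with completed reaction for no effect and substrate without enzyme for full effect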
* = called active by the depositor. Most compounds without a hit are left out; they make up all but 2.3% or so of the library.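 How the source made its calls, unless noted: active means mean inhibition above about 50% in the one-dose retest (limit read from the data); inactive means the rest.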

`c1ccc(-c2nc(-c3ccccn3)no2)cc1` gave SENP6 inh 96.2*, LGR2 inh 86.5*, SENP8 block-1 14.8, HSP90 refold inh 45.9*, SENP8 block-2 94.7*, SENP7 block 100.6*, HSP90 confirm 79.5*, FLuc counter 70.3*, SENP8 confirm 97.9*, SENP6 conf 99.1*, SENP7 confirm 102.7*, Casp3 SENP sel 98.9* and SENP luc ctr 96.6*.
Screening COc1ccc2nc(NC(=O)c3ccoc3C)sc2c1 returned SENP6 inh 100.8*, LGR2 inh 48.3, SENP8 block-1 -58.0, HSP90 refold inh 22.4*, SENP8 block-2 96.9*, SENP7 block 100.5*, HSP90 confirm 41.4*, FLuc counter 30.1*, SENP8 confirm 96.9*, SENP6 conf 99.8*, SENP7 confirm 103.1*, Casp3 SENP sel 98.5* and SENP luc ctr 96.6*.
`CN=c1scc(C)n1/N=C/c1ccc(O)cc1` gave SENP6 inh 26.2, SENP8 block-1 -29.9, HSP90 refold inh 4.6, SENP8 block-2 -0.2 and SENP7 block 11.1.
`Cc1cc(C)c(C(=O)Nc2ccc3c(c2)OCCO3)c(C)c1` gave LGR2 inh 1.6 and SENP8 block-1 23.2.
Screening C[C@@H]1CN([C@@H](C)CO)C(=O)c2cc(NS(=O)(=O)c3cccs3)ccc2O[C@H]1CN(C)Cc1ccc(Cl)c(Cl)c1 returned LGR2 inh 11.1.
For CO[C@H]1CN(C)C(=O)c2ccc(NS(=O)(=O)c3ccccc3)cc2OC[C@H](C)N(Cc2cccnc2)C[C@H]1C the results were LGR2 inh 6.3.
For COc1ccccc1OCC(=O)Nc1ccccn1 the results were SENP6 inh 82.3*, SENP8 block-1 1.6, HSP90 refold inh 69.6*, SENP8 block-2 77.8*, SENP7 block 85.7*, HSP90 confirm 20.2*, FLuc counter 2.9, SENP8 confirm 77.7*, SENP6 conf 74.1*, SENP7 confirm 93.7*, Casp3 SENP sel 93.4* and SENP luc ctr 81.1*.
COC(=O)c1sccc1NC(=O)c1ccncc1 was read as SENP6 inh -4.8, SENP8 block-1 6.0, HSP90 refold inh 2.6, SENP8 block-2 -6.8 and SENP7 block -9.1.
Screening CCOc1cccc(/C=N/NC(=S)Nc2ccccc2[N+](=O)[O-])c1O returned SENP6 inh 31.2, LGR2 inh 83.5*, SENP8 block-1 23.2, HSP90 refold inh 74.8*, SENP8 block-2 47.1, SENP7 block 78.9*, HSP90 confirm 71.3*, FLuc counter 34.3*, SENP8 confirm 27.8, SENP6 conf 55.2*, SENP7 confirm 37.1, Casp3 SENP sel 26.3 and SENP luc ctr 7.4.
For Cc1ccc(-c2cc(C(=O)N3CCCC3)no2)cc1 the results were SENP6 inh 67.8*, SENP8 block-1 6.4, HSP90 refold inh 20.1*, SENP8 block-2 62.1*, SENP7 block 6.7, HSP90 confirm 64.6*, FLuc counter 52.4*, SENP8 confirm -18.3, SENP6 conf 24.4, SENP7 confirm 86.1*, Casp3 SENP sel 63.2* and SENP luc ctr 2.7.
For O=C(/C=C/c1cccs1)c1ccc(N2CCOCC2)cc1 the results were SENP6 inh 84.2*, LGR2 inh 92.7*, SENP8 block-1 -1.2, HSP90 refold inh 31.3*, SENP8 block-2 72.0*, SENP7 block 87.4*, HSP90 confirm 58.4*, FLuc counter 68.6*, SENP8 confirm 38.4, SENP6 conf 81.7*, SENP7 confirm 93.2*, Casp3 SENP sel 37.8 and SENP luc ctr 23.9.
O=C(/C=C\c1ccco1)Nc1cc([N+](=O)[O-])ccc1F was read as SENP6 inh -12.4, LGR2 inh -5.2, SENP8 block-1 17.6, HSP90 refold inh -0.8, SENP8 block-2 -11.7 and SENP7 block -2.1.
C[C@H](CO)N1C[C@H](C)[C@H](CN(C)S(=O)(=O)c2ccccc2)Oc2c(NC(=O)Nc3ccc(F)cc3)cccc2C1=O was read as LGR2 inh -10.1.
`Cc1ccc(-c2nc(-c3ccccn3)no2)cc1` gave SENP6 inh 99.4*, SENP8 block-1 26.8, HSP90 refold inh 93.6*, SENP8 block-2 97.6*, SENP7 block 98.8*, HSP90 confirm 97.7*, FLuc counter 93.9*, SENP8 confirm 3.5, SENP6 conf 100.7*, SENP7 confirm 103.3*, Casp3 SENP sel 99.5* and SENP luc ctr 98.7*.
For C[C@@H]1CN([C@@H](C)CO)C(=O)c2cc(NC(=O)CCN3CCOCC3)ccc2O[C@H]1CN(C)CC1CCCCC1 the results were LGR2 inh -5.8.
For O=C(CCCOc1ccccc1)N1CCCCC1 the results were SENP6 inh 55.0*, SENP8 block-1 14.8, HSP90 refold inh 34.0*, SENP8 block-2 24.7, SENP7 block 47.3, HSP90 confirm 65.8*, FLuc counter 52.5*, SENP8 confirm 29.5, SENP6 conf 26.8, SENP7 confirm 69.4*, Casp3 SENP sel 78.7* and SENP luc ctr 49.1.
For CS(=O)(=O)c1ccc2nc(NC(=O)c3cccs3)sc2c1 the results were SENP6 inh 90.5*, LGR2 inh 25.0, SENP8 block-1 -354.5, HSP90 refold inh 18.4*, SENP8 block-2 83.7*, SENP7 block 88.6*, HSP90 confirm 36.7*, FLuc counter 23.0*, SENP8 confirm -30.4, SENP6 conf 78.6*, SENP7 confirm 95.0*, Casp3 SENP sel 88.2* and SENP luc ctr 59.8*.
For Cc1ccccc1NC(=O)Nc1ccccc1C(N)=O the results were SENP6 inh -6.4, LGR2 inh 7.2, SENP8 block-1 -4.2, HSP90 refold inh 9.4, SENP8 block-2 -4.9 and SENP7 block 2.6.
Screening CN(C)CC(=O)Nc1ccc2c(c1)[C@@H]1C[C@H](CC(=O)NCc3ccc(Cl)cc3)O[C@H](CO)[C@@H]1O2 returned LGR2 inh 18.7.
